# Assay results from paper PMC5540273 (PLoS ONE, 2017).
# Read-outs that look alike come from different tables or passages of the source.
# How the values were obtained:
# LCK = conditions: concentration: 1 μM,replicates: in singlicate; n = 1
# LIMK1 = conditions: concentration: 1 μM,replicates: in singlicate; n = 1
# LIMK2 = conditions: concentration: 1 μM,replicates: in singlicate; n = 1
# LKB1 = tested on: T1, LKB1; conditions: concentration: 1 μM,replicates: in singlicate; n = 1
# T1 construct: gene STK11
# LOK = tested on: T2, LOK; conditions: concentration: 1 μM,replicates: in singlicate; n = 1
# T2 construct: gene STK10
# LRRK2 = conditions: concentration: 1 μM,replicates: in singlicate; n = 1
# LTK = conditions: n = 1
# LYN = conditions: concentration: 1 μM,replicates: in singlicate; n = 1
# LZK = tested on: T3, LZK; conditions: concentration: 1 μM,replicates: in singlicate; n = 1
# T3 construct: gene MAP3K13
# MAK = conditions: concentration: 1 μM,replicates: in singlicate; n = 1
# [1] = concentration: 1 μM,replicates: in singlicate
# 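Also: KINOMEscan kinase panel screen.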
Structure (SMILES),%Inh (LCK) [%],%Inh (LIMK1) [%],%Inh (LIMK2) [%],%Inh (LKB1) [%],%Inh (LOK) [%],%Inh (LRRK2) [%],%Inh (LTK; [1]) [%],%Inh (LYN) [%],%Inh (LZK) [%],%Inh (MAK) [%],%Inh (LTK; 1 µM) [%]
c1ccc(Oc2ccc(Nc3ccnc4ccc(-c5ccccn5)cc34)cc2)cc1 [GW407034],83,5,0,0,0,5,0,22,0,59,–
O=C(Nc1ccc(Oc2ccc3nc(NC(=O)C4CC4)cn3n2)c(F)c1)c1cccn(-c2ccccc2)c1=O,0,33,29,0,99.5,0,29,36,0,10,–
COc1cc(Nc2nccc(N3CCC(NC(=O)c4cccc(C#N)c4)C3)n2)cc(OC)c1OC (stereo not shown) [GSK1379751],0,92.6,17,0,0,0,2,0,33,7,–
COc1cccc(CNC(=O)NC2CCN(c3ccnc(Nc4cc(OC)c(OC)c(OC)c4)n3)C2)c1 (stereo not shown) [GSK1379765],34,9,82,0,49,0,78,0,32,31,–
COC(=O)c1cccc(NC(=O)NC2CCN(c3ccnc(Nc4cc(OC)c(OC)c(OC)c4)n3)C2)c1 (stereo not shown) [GSK1379767],7,0,35,0,45,0,83,0,54,36,–
CN(c1cccc(CNc2nc(Nc3ccc4c(c3)CC(=O)N4)ncc2C(F)(F)F)c1)S(C)(=O)=O,42,0,0,5,0,18,60,18,0,0,–
COc1cc2c(Nc3ccc(NC(=O)c4ccccc4)cc3)ncnc2cc1OCCCN1CCOCC1 [GSK301329],87,3,0,0,77,33,27,52,55,0,–
O=C(NOCC1CC1)c1cc(Br)c(F)c(F)c1Nc1ccc(I)cc1Cl,0,0,0,7,2,0,0,9,9,37,–
C[C@@H]1CNc2c(sc3ccc4nc(-c5ccc(O)cc5)ccc4c23)C(=O)N1,0,4,0,0,19,93.5,83,4,0,46,–
O=C(NCC1CC1)c1ccc(-c2cc(C(=O)NC3CC3)ccc2F)cc1 [GW810445],0,0,0,68,5,71,28,0,0,0,–
COc1cc2ncn(-c3cc(OCC4CCCCC4)c(C(N)=O)s3)c2cc1OC [GSK204559],37,2,13,0,63,20,10,0,0,18,–
CCOC(=O)N1CCC(n2cnc(-c3ccc(F)cc3)c2-c2ccnc(N)n2)CC1 [SB-219952],0,8,13,15,100,0,17,9,15,0,–
CS(=O)(=O)c1cccc(CNc2nc(Nc3ccc4c(c3)[C@@H]3C[C@@H]4CNC3=O)ncc2C(F)(F)F)c1,0,0,0,12,81,72,5,25,0,0,–
Cc1ccc(Nc2ccnc(Nc3ccc4c(c3)CS(=O)(=O)C4)n2)cc1O.Cl [GW579362],97.3,35,49,29,83,79,55,84,58,73,–
CN(c1ccccc1CNc1nc(Nc2ccc3c(c2)CC(=O)N3)ncc1C(F)(F)F)S(C)(=O)=O,78,0,0,0,57,20,81,26,0,16,–
Cl.Cl.NC[C@H](CC1CCCCC1)NC(=O)c1ccc(-c2ccnc3[nH]ccc23)s1 [GSK1581428],37,0,0,50,31,49,0,0,0,0,–
O=C(Nc1cccc(Oc2ccc3nccn3n2)c1)Nc1cccc(C(F)(F)F)c1,71,0,25,0,64,21,0,42,0,38,–
Cn1ccc2ncnc(Oc3ccc(NC(=O)Nc4cncc(C(F)(F)F)c4)c(Cl)c3)c21,50,0,0,0,99.2,0,16,32,0,0,–
CC(C)S(=O)(=O)N1CCN(Cc2ccc3c(c2)nc(NC(=O)c2ccsc2)n3C[C@H](O)c2ccccc2)CC1 [GW635815],39,0,0,0,0,66,25,0,69,18,–
COc1ccc(Nc2nccc(N3CCC(NC(=O)c4cccc(C#N)c4)C3)n2)cc1 (stereo not shown) [GSK1379730],23,0,0,2,0,31,0,0,0,26,–
COc1cccc(OC)c1C(=O)Nc1cccc(-c2nn3ccccc3c2-c2ccnc(Nc3cccc(F)c3)n2)c1 [GSK361065],24,31,15,6,90,0,–,8,8,14,13
FC(F)(F)c1cc(Br)cc(Nc2nccc(-c3cnn4ncccc34)n2)c1 [GW810578],4,0,0,14,25,58,18,8,0,55,–
